The source made the active and inactive calls. How the source made its calls: active means hit-call score of the fitted dose curve at least 0.9, where 1 is the maximum; inactive means score below 0.9.

Read-out in the first assay: not listed separately
The assay can be described thus: CEETOX_H295R_PROG: CeeTox H295R High-throughput Steroidogenesis Assay for Progesterone (PROG) (AID 2283442).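 On AC50: human H295R adrenal cells primed with 10 µM forskolin before dosing; progesterone secreted into medium by H295R cells measured by HPLC-MS/MS.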 The note with it: actives raise or lower the signal. The essentials: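 Adrenal H295R line, forskolin-stimulated (10 uM, 48 h) before dosing. 48 h exposure, 0.1% DMSO vehicle. Secreted progesterone by reverse-phase HPLC with ESI+ MS/MS quantification; DMSO-normalised bidirectional curve fit.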
For the compound `Nc1nc(Cl)nc2c1ncn2[C@H]1C[C@H](O)[C@@H](CO)O1`, the AC50 is 0.128 µM (active).
The same measure, in the same setting: then `CCCCCCCCCC[N+](C)(C)[O-]`, with 3.86 µM (active); and `Oc1ccc(O)cc1`, with 3.17 µM (active).
Turning to `O=C(O)CN(CC(=O)O)CC(=O)O`, the compound was called inactive.
Still for that read-out and setting: then `O=C1c2c(O)cccc2Cc2cccc(O)c21`, with “inactive”.
For `O=C1OC(c2ccc(O)cc2)(c2ccc(O)cc2)c2ccccc21`, the AC50 is 2.39 µM (active).
Same read-out and setting: the value for `CC1=C(C)S(=O)(=O)CCS1(=O)=O` was 1.03 µM (active); that for `CCN(CC)CCOc1ccc(C(=C(Cl)c2ccccc2)c2ccccc2)cc1` was 0.0347 µM (active).
Turning to `Oc1ccccc1O`, the compound was called inactive.
The same measure, in the same setting: then `O=C1NC(=O)C(c2ccccc2)(c2ccccc2)N1`, with “inactive”; and `CN(C)C(=O)NC1(c2ccccc2)CCN(CCC[C@]2(c3ccc(Cl)c(Cl)c3)CCCN(C(=O)c3ccccc3)C2)CC1`, with “inactive”; and `O=C(Oc1ccccc1)c1cccc(C(=O)Oc2ccccc2)c1`, with “inactive”.
The same measure, in the same setting: then `Cc1c(C)c2c(c(C)c1O)CCC(C)(COc1ccc(CC3SC(=O)NC3=O)cc1)O2` (stereo not given), with “inactive”.
As for `CC(=O)[C@@]1(O)CC[C@H]2[C@@H]3CCC4=CC(=O)CC[C@]4(C)[C@H]3CC[C@@]21C`, the AC50 was 42.6 µM (active).
Consider `CCCCc1nc2cccnc2n1Cc1ccc(-c2ccccc2-c2nnn[nH]2)cc1`, for which the AC50 was 9.12 µM (active).
Consider `CC(C)(O)c1ccc(CNC(=O)c2cccnc2Oc2ccc(F)cc2)cc1`, for which the compound was classed as inactive.
In the case of `Cc1cc(Cc2ccc(N)c(C)c2)ccc1N`, the AC50 is 18.9 µM (active).
On to `COc1ccc(C(=O)Nc2nc3ccccc3c(NCc3ccccc3)c2C#N)cc1`, for which the AC50 was 1.49 µM (active).
With `S=c1[nH]c2ccccc2s1`, the compound was classed as inactive.
As to `CC(=O)O[C@]1(C(C)=O)CC[C@H]2[C@@H]3C=C(Cl)C4=CC(=O)[C@@H]5C[C@@H]5[C@]4(C)[C@H]3CC[C@@]21C`, the call was inactive.
Take `CCC(C)N(C)C(=O)c1cc2ccccc2c(-c2ccccc2Cl)n1` (stereo not given): the AC50 was 3.89 µM (active).

Read-out in another assay: Tumor necrosis factor receptor superfamily member 6 (Homo sapiens) (UniProt P25445)
The assay can be described thus: LTEA_HepaRG_FAS: Life Technologies and Expression Analysis (LTEA) Assay for Fas cell surface death receptor (FAS) using HepaRG (AID 2283447). The settings on record: mRNA level, 48 h; actives raise or lower the signal. In short, it runs like this:
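Differentiated HepaRG cells in serum-free induction medium were exposed 48 h to 8 half-log concentrations up to 100 uM in 0.5% DMSO, in duplicate. FAS mRNA was measured by qRT-PCR normalised to ACTB, GAPDH and POLR2A; bidirectional fit versus DMSO.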
As to `Nc1nc(Cl)nc2c1ncn2[C@H]1C[C@H](O)[C@@H](CO)O1`, the AC50 was 0.209 µM (active).
As to `CCCCCCCCCC[N+](C)(C)[O-]`, the compound was classed as inactive.
Still for that read-out and setting: then `Oc1ccc(O)cc1`, with “inactive”; and `O=C(O)CN(CC(=O)O)CC(=O)O`, with “inactive”; and `CC(COCC(C)OC(=O)c1ccccc1)OC(=O)c1ccccc1` (stereo not given), with “inactive”.
As to `C#CC(O)C(CC)CCCC` (stereo not given), the compound was called inactive.
In the case of `O=C(O)c1[nH]n(-c2ccc(S(=O)(=O)O)cc2)c(=O)c1N=Nc1ccc(S(=O)(=O)O)cc1`, the compound was called inactive.
For the compound `CS(=O)(=O)c1ccc([C@@H](C[C@H]2CCC(=O)C2)C(=O)Nc2cnccn2)cc1Cl`, the AC50 was 24.4 µM (active).
As for `CC1=C(C)S(=O)(=O)CCS1(=O)=O`, the AC50 was 76.8 µM (active).
In the case of `CC(=O)O`, the outcome was inactive.
The same measure, in the same setting: the value for `O=C(Oc1ccccc1)c1cccc(C(=O)Oc2ccccc2)c1` was “inactive”.
On the same count and under the same terms, then `O=C(O)CC(O)(CC(=O)O)C(=O)O`, with “inactive”; and `Cc1c(C)c2c(c(C)c1O)CCC(C)(COc1ccc(CC3SC(=O)NC3=O)cc1)O2` (stereo not given), with “inactive”.
Same read-out and setting: the value for `CC(=O)[C@@]1(O)CC[C@H]2[C@@H]3CCC4=CC(=O)CC[C@]4(C)[C@H]3CC[C@@]21C` was “inactive”; that for `CCCCc1nc2cccnc2n1Cc1ccc(-c2ccccc2-c2nnn[nH]2)cc1` was “inactive”.
With `CC(C)(O)c1ccc(CNC(=O)c2cccnc2Oc2ccc(F)cc2)cc1`, the compound was called inactive.
The same measure, in the same setting: the value for `CC(=O)O[C@]1(C(C)=O)CC[C@H]2[C@@H]3C=C(Cl)C4=CC(=O)[C@@H]5C[C@@H]5[C@]4(C)[C@H]3CC[C@@]21C` was “inactive”; that for `OCC(O)CO` was “inactive”.
With `c1ccc2occc2c1`, the compound was classed as inactive.

The record behind these values is PubChem BioAssay (EPA / NIEHS).
